Source: PubChem BioAssay (Fisher Drug Discovery Resource Center)
mcGAS RapidFire = inhibitors of mouse cGAS | Q8C6L5 | recombinant mouse cGAS, cGAMP by RapidFire MS | inhibition, % at 12.5 µM | hit rate 0.18% among 130,000;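 active = inhibition of cGAS enzyme activity at or above 60%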;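 also: enzyme stimulated by 45 bp dsDNA with ATP and GTP substrates; cGAMP share of summed cGAMP plus half ATP and half GTP signals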
Target sequence (Q8C6L5 whole entry, looked up): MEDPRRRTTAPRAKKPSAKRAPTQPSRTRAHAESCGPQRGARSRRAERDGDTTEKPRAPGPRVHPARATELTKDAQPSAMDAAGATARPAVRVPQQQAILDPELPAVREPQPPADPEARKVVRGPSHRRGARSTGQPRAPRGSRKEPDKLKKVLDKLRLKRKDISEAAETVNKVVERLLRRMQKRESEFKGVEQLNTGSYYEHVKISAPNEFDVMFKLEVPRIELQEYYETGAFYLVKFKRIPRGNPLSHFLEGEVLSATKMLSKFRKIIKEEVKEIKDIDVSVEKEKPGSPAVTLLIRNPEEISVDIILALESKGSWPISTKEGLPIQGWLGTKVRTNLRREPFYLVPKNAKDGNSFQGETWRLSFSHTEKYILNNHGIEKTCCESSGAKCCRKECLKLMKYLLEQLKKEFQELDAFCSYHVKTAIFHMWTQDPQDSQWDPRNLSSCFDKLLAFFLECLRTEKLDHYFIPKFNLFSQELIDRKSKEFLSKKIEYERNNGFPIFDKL
A number is an active result; - = inactive. The full list was thinned out, with hits kept by preference.

SMILES	mcGAS RapidFire
CC[C@@]1(O)C[C@H](O)c2c(cc3c(c2O)C(=O)c2c(O)ccc(O)c2C3=O)[C@H]1C(=O)OC	-
Cc1cnn(CCC(=O)Nc2ccc(C#N)c(C(F)(F)F)c2)c1	-
CCN(CC)P1(=S)OC(c2ccc(F)cc2)=Nc2c1c(C)nn2CCC#N (configuration not stated)	-
COc1cccc([C@@H]2CN(C(=O)c3nonc3C)[C@@H]3C4CCN(CC4)[C@@H]32)c1	-
CC(C)=CCN(CC1CCOC1)C1CC1 (configuration not stated)	-
CC(Cc1ccc(Cl)cc1Cl)NC(=O)N(C)C1CCOCC1 (configuration not stated)	-
O=C1OC2(CCN(Cc3ccccc3)CC2)c2ccccc21	-
Cc1cc[n+]2cc(-c3ccc(OC(=O)N(C)C)cc3)n(C)c2c1	-
CC1CCc2c(sc3nc(C[N+]45CCN(CC4)CC5)[nH]c(=O)c23)C1 (configuration not stated)	-
NC(=S)N/N=C\c1coc2ccccc2c1=O	95.5
O=P(C=C(Cl)c1ccccc1)(C=C(Cl)c1ccccc1)Nc1ccc(F)cc1F	-
CN1C2CCC1CN(C(=O)C1CC(=O)N(c3ccccn3)C1)CC2 (configuration not stated)	-
CC[C@@]1(O)C[C@H](O[C@H]2C[C@H](N(C)C)[C@H](O)[C@H](C)O2)c2c(cc3c(c2O)C(=O)c2c(O)ccc(O)c2C3=O)[C@H]1C(=O)OC	97.2
CC[C@@]1(O)C[C@H](O[C@H]2C[C@H](N(C)C)[C@H](O)[C@H](C)O2)c2c(cc3c(c2O)C(=O)c2c(O)cccc2C3=O)[C@H]1C(=O)OC	97.7
N=C1c2ccccc2CN1c1cccnc1	-
